# Assay results published in ChEMBL document CHEMBL3433997, “St. Jude Leishmania screening dataset” (2016).
# Biological target: Glucose transporter (Leishmania mexicana) (UniProt O61059)
# Assay: ST_JUDE_LEISH: Cytotoxicity at 2uM final concentration against transgenic Leishmania Mexicana promastigotes LmGT2 that are glucose transport deficient and complemented with the L. Mexicana glucose transporter 2. Activity is measured by DNA content using SYBR green in vitro
# Format: functional
row,Compound,inhibition [%]
1,N=C(N)CCN(Cc1ccc(Cl)cc1)c1ccc(Cl)cc1,0.65
2,CCOC(=O)c1cccc(NC(=N)Nc2nc(C)cc(NCCc3ccccc3)n2)c1,5.39
3,Nc1nc(N)c2cc(Cc3ccccc3Cl)cnc2n1,1.45
4,CN1CCN(S(=O)(=O)c2ccc3nccc(Nc4ccc(Oc5ccccc5)cc4)c3c2)CC1,-1.4
5,COc1ccc(CC2(c3ccc(F)cc3)N=C(N)N(CCCc3ccccc3)C2=O)cc1 (stereo not given),4.39
6,CC(=O)N(Cc1nc(-c2cc(C(F)(F)F)cc(C(F)(F)F)c2)cs1)c1c(C)cccc1C,4.36
7,COc1ccc(NC(=O)c2ccc3[nH]c(-c4ccc(Cl)cc4)cc3c2)cc1OCCN(C)C,0.79
8,Cc1ccc(NC(=O)Nc2ccc(Br)cc2)cc1OCCN(C)C,2.82
9,O=C(/C=C/c1ccc(Cl)c(Cl)c1)NCCCCCN1CCC(CCNC(=O)Cc2ccc(Cl)cc2)CC1,4.06
10,Cc1cc(N[C@@H](CC(C)C)C(=O)NCc2cccc(F)c2)nc(Nc2ccccc2)n1,1.1
11,COc1c(C2CCN(CCCCNC(=O)c3ccc(-c4ccc(Cl)cc4)cn3)CC2)ccc2c1CCCC2,-2.15
12,CCCc1cc(=O)oc2cc(OC)c(C(=O)CC(C)C)c(OC)c12,6.92
13,CCCc1cc(Cc2cnc(N)nc2N)ccc1OCCCCCC(=O)O,1.32
14,Fc1ccc2[nH]c(-c3ccc(-c4cccc(CN5CCC(CCN6CCCCC6)CC5)c4)cc3)nc2c1,0.37
15,CC(C)Cn1cc(C2CCN(CCN3CCC(CNC(=O)c4ccc(NC(=O)c5cc(Cl)cc(Cl)c5)cc4)CC3)CC2)c2ccccc21,1.97
16,CN1CCN(c2ccnc3ccc(NC(=O)Cc4cccc(Cl)c4Cl)cc23)CC1,-0.31
17,Nc1cc(C(F)(F)F)ccc1Cl,-2.26
18,N#Cc1ccc(-c2ccc(C(=O)NCCCCN3CC=C(c4ccc5c(c4OCC4CC4)CCCC5)CC3)cc2)cc1,-0.24
19,CC(C)(C)c1nn(-c2ccccc2)c2[nH]c(=O)c(CNCCc3ccccc3)cc12,-1.89
20,COC(=O)c1cc(C(=O)CN(Cc2ccccc2)C(C)C)ccc1O,4.16

row,Compound,inhibition [%]
1,COc1cc2nc(NCC3CCN(C(=O)c4ccc(-c5ccc(C(=O)N(C)C)cc5C)cc4)CC3)nc(N)c2cc1OC,7.15
2,c1ccc(COc2ccc(Nc3ncnc4cnc(-c5ccc(CNc6cccnc6)o5)cc34)cc2)cc1,0.83
3,Cc1ccc2[nH]c(C)cc(=NN=CC=Cc3ccccc3)c2c1,-6.67
4,CCc1cc2c(cc1CC)CC(NC[C@@H](O)c1ccc(O)c3[nH]c(=O)ccc13)C2,2.1
5,COc1ccc(S(=O)(=O)N(CC(=O)NN=C(C)c2cccs2)c2cc(C)cc(C)c2)cc1OC,-1.17
6,Cc1nc(N)nc(N)c1CCCOc1ccc(Br)cc1,-1.62
7,CCC(C)c1ccc(O)c(NC(=O)c2cncc(Br)c2)c1 (stereo not given),-2.07
8,COc1ccc2nc(-c3cccc(C)n3)nc(Nc3ccncc3)c2c1,2.21
9,CC(C)(C)c1ccc(CN2CCC(CNC(=O)c3cc(-c4ccccc4)nc4ccccc34)CC2)cc1,-1.73
10,CCOc1cc(C(=O)NCc2cccc(C(F)(F)F)c2)ccc1-c1nc2cc(Cl)ccc2[nH]1,1.82
11,Cn1c(-c2ccccc2)cc2c3c(=O)cc(C(F)(F)F)[nH]c3ccc21,14.1
12,CCc1c(CCNC/C=C/C=C/CNCCc2ccc(OC)c(OC)c2CC)ccc(OC)c1OC,1.71
13,O=C(c1cccc(-c2cccc(-c3nc4ccccc4[nH]3)c2)c1)N1CCCCC1CN1CCC(O)C1 (stereo not given),0.03
14,O=C(Nc1ccc(-c2ccccc2)s1)N[C@H]1CCN(Cc2ccc(OCCCN3CCCCC3)cc2)C1,2.81
15,CN1CCCN(Cc2ccc(-c3cccc(NC(=O)c4cccc(F)c4)c3)cc2)CC1,7.57
16,CN(C)C(=O)CC(=O)NCc1c(Cl)cccc1Cl,2
17,O=C(NCc1cccc2ccccc12)c1ccc(CNC2CCN(Cc3ccccc3)CC2)cc1,4.22
18,O=C(NCCCCCN1CCC(c2c[nH]c3ccccc23)CC1)c1ccc(-c2ccccc2)nc1,2.97
19,CCOc1cc(CNCCCCCCNCc2cc(OCC)c(OCC)c3ccccc23)c2ccccc2c1OCC,103
20,N#CCOc1c(C2CCN(CCCCNC(=O)c3ccc(-c4ccc(C(F)(F)F)cc4)cc3)CC2)ccc2c1CCCC2,3.28
